The source of these data is PubChem BioAssay (NCATS).

Assay [1] addresses Peroxisome proliferator-activated receptor delta (Homo sapiens) (UniProt Q03181). The experiment in a line: qHTS assay for small molecule agonists of peroxisome proliferator-activated receptor delta signaling (AID 588534).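 Note: 0% = DMSO basal wells and 100% = positive control agonist at 10 µM.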 The essentials: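 Cells carrying a PPAR-delta beta-lactamase reporter were treated with compounds for 18 h at 37 °C in agonist mode. CCF4 fluorescence was read after 2 h; EC50 and efficacy from Hill fits.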
A general note: Quantitative high-throughput screening tests each substance at several concentrations.

Assay [2] can be described thus: qHTS assay for small molecule antagonists of peroxisome proliferator-activated receptor delta signaling (AID 588535).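 Note: cells co-treated with a PPAR-delta agonist as stimulator during compound exposure.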 The conditions noted are these: HEK293T PPARd-UAS-bla, beta-lactamase FRET ratio, 18 h; 460 nm channel. The essentials: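 Reporter: UAS-bla under PPAR-delta response element, HEK293T host. Medium: 2% charcoal/dextran FBS. Dosing: titration, 18 hrs, 37 C. Detection: CCF4, 2 hrs RT, 405 ex/460 and 530 em.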

Assay [3] deals with Peroxisome proliferator-activated receptor gamma (Homo sapiens) (UniProt P37231). The experiment in a line: qHTS assay for small molecule antagonists of peroxisome proliferator-activated receptor gamma signaling (AID 588537; active = well fitted inhibition curve with a large enough effect in the signal ratio, with a control signal flat, not every such curve was filed as active; the % refers to the signal ratio;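 note: reporter cells co-stimulated with 50 nM rosiglitazone agonist during compound treatment; % of control where 0% means no effect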). The essentials: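 We seeded GeneBLAzer HEK293 reporter cells at 3000 per well, allowed 6-6.5 h attachment at 37 C, then co-treated with test compound titrations and 50 nM rosiglitazone overnight (16 h). Inhibition was quantified from 460/530 nm emission ratios.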

In assay [4] the target is Vitamin D3 receptor (Homo sapiens) (UniProt P11473). The experiment in a line: qHTS assay for small molecule antagonists of vitamin D receptor signaling (AID 588541).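 Note: receptor activated by calcitriol during compound treatment; series mostly up to about 77 µM; % is set by controls: 0 for no effect and ±100 for the full control effect.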 The essentials:
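VDR-UAS-bla HEK293T cells (2000/well, 2% charcoal-stripped FBS) were treated with titrated compounds plus 1-alpha,25-dihydroxyvitamin D3 (50 nM or 3 nM final) for 16 h at 37 C. CCF4 beta-lactamase fluorescence was read; Hill fits gave IC50.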

Assay [5] has the same target. The experiment in a line: qHTS assay for small molecule agonists of vitamin D receptor signaling (AID 588543).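 Note: 0% = DMSO basal and 100% = reference agonist control.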 The essentials: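 Measured: β-lactamase reporter activity (CCF4, 405 nm excitation, 460/530 nm emission) in HEK293T VDR-UAS-bla cells after 16 h compound exposure at 37 °C. Normalization against 50 nM 1α,25-dihydroxyvitamin D3 and DMSO; Hill-fit EC50.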
The target of assay [6] is Retinoic acid receptor RXR-alpha (Homo sapiens) (UniProt P19793). The experiment in a line: qHTS assay for small molecule agonists of retinoid X receptor alpha signaling (AID 588544).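 Note: 0% = DMSO basal wells and 100% = reference agonist.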
Assay [7] deals with Thyroid hormone receptor beta (Homo sapiens) (UniProt P10828). The experiment in a line: qHTS assay for small molecule agonists of thyroid hormone receptor beta signaling (AID 588545).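 Note: 0% = DMSO only and 100% = 10 nM T3.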 The essentials: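 TR-UAS-bla GripTite HEK 293 cells (2500/well, medium with 2% charcoal/dextran FBS) were treated in agonist mode for 18 h at 37 C, titrated. Beta-lactamase was read by CCF4 ratio after 2 h; normalized to 10 nM T3 (100%) and DMSO, Hill-fitted for EC50 and efficacy.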

Assay [8] in a line: qHTS assay for small molecule antagonists of retinoid X receptor alpha signaling (AID 588546; active = well fitted inhibition curve with a large enough effect in the signal ratio, with a control signal flat, not every such curve was filed as active; the % refers to the signal ratio;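 note: cells stimulated with 9-cis-retinoic acid as agonist; % is set by controls: 0 for no effect and ±100 for the full control effect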). The following applies: HEK293T RXRa-UAS-bla, beta-lactamase ratio, antagonist mode; measured here: W530 green channel, cytotoxicity proxy. The essentials:
(§1)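 Beta-lactamase reporter inhibition, read as CCF4 fluorescence ratio (ex 405, em 460/530 nm) after 2 h at RT. HEK293T UAS-bla cells, 2500/well, were stimulated with 9-cis-RA at 500 or 100 nM final alongside test compound for 18 h at 37 C.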

For assay [9], the target named is Retinoic acid receptor RXR-alpha (Homo sapiens) (UniProt P19793). The description is as above. The conditions noted are these: HEK293T RXRa-UAS-bla, beta-lactamase ratio, antagonist mode. The essentials:
as §1

Assay [10] in a line: qHTS assay for environmental chemicals that activate the Aryl hydrocarbon Receptor (AhR) signaling pathway (AID 651777; active = well fitted curve in the direction sought with a large enough effect; an effect the other way counts as inactive or inconclusive; note: % of control where 0% means no effect; nearly all actives have a fitted effect of over 15% in size). The following applies: 1A2-DRE human hepatoma cells, luciferase, 24 h; activation: stronger effect = higher value. The essentials: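 Human hepatoma 1A2-DRE cells, stably carrying a dioxin response element and CYP1A2 promoter driving luciferase, were exposed to compounds for 24 hr at 37 C and 5% CO2. Luciferase signal was then read after 30 min One-Glo at room temperature.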

The target in assay [11] is Peroxisome proliferator-activated receptor alpha (Homo sapiens) (UniProt Q07869). Kind of assay: qHTS assay for small molecule agonists of the peroxisome proliferator-activated receptor alpha (PPARalpha) signaling pathway (AID 651778; active = well fitted curve in the direction sought with a large enough effect; an effect the other way counts as inactive or inconclusive; note: % of control where 0% means no effect). The conditions noted are these: PathHunter PPARalpha complementation, chemiluminescence, 6 h; max response: stronger effect = higher value. The essentials:
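Cells plated at 2,000/well and held overnight at 37 C, 5% CO2, then compound added by pin tool for 6 hr; after PathHunter detection reagent and 60 min at room temperature, chemiluminescence from enzyme complementation was read.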

A short description of assay [12]: qHTS assay for small molecule agonists of the antioxidant response element (ARE) signaling pathway measured by Nrf2-dependant transcriptional activity (AID 720636; active = well fitted curve in the direction sought with a large enough effect in the repeat runs; an effect the other way counts as inactive or inconclusive; note: % of control where 0% means no effect). The essentials: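 ARE-luc HepG2 cells carrying an Nrf2-responsive luciferase reporter were plated in medium with 1% dialyzed FBS, left 6 hr at 37 C to attach, then exposed to compound for 16 hr. Luciferase luminescence was read after ONE-Glo addition.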

Assay [13] in a line: qHTS assay for small molecule agonists of the antioxidant response element (ARE) signaling pathway measured by Nrf2-dependant transcriptional activity - cell viability counter screen (AID 720653; active = well fitted curve in the direction sought with a large enough effect in the repeat runs; an effect the other way counts as inactive or inconclusive; note: % is set by controls: 0 for no effect and ±100 for the full control effect). The following applies: ARE-bla HepG2 viability, CellTiter-Glo ATP luminescence, 16 h; max response: stronger effect = lower value. The essentials:
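ARE-bla HepG2 cells (2,000/well) rested 5 hrs at 37C/5% CO2, then exposed to compounds in DMSO for 16 hrs. Viability was read in the same wells as intracellular ATP by luminescence, 30 min at room temperature after reagent addition.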

Assay [14] can be described thus: qHTS assay for cell viability of HEK293 cells (AID 743288; active = well fitted curve in the direction sought with a large enough effect; an effect the other way counts as inactive or inconclusive; note: % is set by controls: 0 for no effect and ±100 for the full control effect; nearly all actives have a fitted effect of over 50% in size). The following applies: ATP luminescence (CellTiter-Glo), 18 h; max response: stronger effect = lower value. The essentials: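 Luminescent ATP quantitation served as the viability read-out. Cells (parental HEK293, 2,000/well) received compounds after at least 5 h at 37 C and were exposed for 18 h before a 30 min room-temperature reagent step.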

The target in assay [15] is Nuclear receptor subfamily 1 group I member 2 (Rattus norvegicus) (UniProt Q9R1A7). The experiment in a line: qHTS assay for small molecule activators of the rat pregnane X receptor (rPXR) signaling pathway (AID 651751; call rule not given here; note: 0% is about no effect). The conditions noted are these: rPXR reporter cells, luciferase (One-Glo), 24 h.
The target of assay [16] is Peroxisome proliferator-activated receptor gamma (Homo sapiens) (UniProt P37231). The experiment in a line: qHTS assay for small molecule agonists of peroxisome proliferator-activated receptor gamma signaling (AID 588536; active = well fitted curve in the direction sought with a large enough effect in the signal ratio, with a control signal flat, not every such curve was filed as active; the % refers to the signal ratio;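 note: 0% = DMSO basal wells and 100% = rosiglitazone at 2 µM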). The essentials: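 HEK293 UAS-bla reporter line, 1% charcoal/dextran FBS; titration, 16 h, 37 C; CCF4 loading 2 h RT; fluorescence 460/530 nm. Normalized to rosiglitazone 2 uM = 100%, DMSO = 0%.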

In assay [17] the target is Thyroid hormone receptor beta (Homo sapiens) (UniProt P10828). The experiment in a line: qHTS assay for small molecule antagonists of thyroid hormone receptor beta signaling (AID 588547; active = well fitted inhibition curve with a large enough effect in the signal ratio, with a control signal flat, not every such curve was filed as active; the % refers to the signal ratio;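 note: cells stimulated with 0.4 nM T3 agonist during compound exposure; series mostly up to about 77 µM; % is set by controls: 0 for no effect and ±100 for the full control effect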). The following applies: TR-UAS-bla HEK293, beta-lactamase ratio, antagonist mode, 18 h. The essentials:
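TR-UAS-bla GripTite HEK293 cells in 2% charcoal/dextran FBS medium were preincubated 4 h at 37 C, given compound (0.59 nM to 92 uM) plus 0.4 nM T3 (final) for 18 h, then CCF4 for 2 h at RT; Hill fit gave IC50.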

The nature of assay [18]: qHTS assay for cell viability of the p53RE-bla HCT-116 cell line (AID 743292; active = well fitted curve in the direction sought with a large enough effect; an effect the other way counts as inactive or inconclusive; note: % is set by controls: 0 for no effect and ±100 for the full control effect; nearly all actives have a fitted effect of over 55% in size). The essentials: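 CellSensor p53RE-bla HCT-116 cells, 4,000/well, preincubated 5 h at 37 C, then exposed to compounds in DMSO for 16 h at 37 C. Viability read as CellTiter-Glo luminescence (intracellular ATP) after 30 min at room temperature.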
The target in assay [19] is Glucocorticoid receptor (Homo sapiens) (UniProt P04150). The experiment in a line: qHTS assay for small molecule agonists of glucocorticoid receptor signaling (AID 588532; active = well fitted curve in the direction sought with a large enough effect in the signal ratio, with a control signal flat; the % refers to the signal ratio;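 note: 100% = dexamethasone at 0.1 µM and 0% = DMSO only wells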). The conditions noted are these: HeLa MMTV-bla, beta-lactamase ratio, agonist, 18 h; activation: stronger effect = higher value, percent of dexamethasone control, DMSO zero. The essentials: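 Titration series, up to 92 uM, applied to GRE-bla HeLa cells for 18 h at 37 C. Detection by CCF4 FRET substrate after 2 h at RT.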

Assay [20] can be described thus: qHTS assay for small molecule activators of the p53 signaling pathway (AID 651743; active = well fitted activation curve with a large enough effect in the signal ratio, not every such curve was filed as active; the % refers to the signal ratio; note: series mostly up to about 92 µM; % of control where 0% means no effect). The conditions noted are these: HCT-116 p53RE-bla, beta-lactamase FRET ratio, 16 h; activation: stronger effect = higher value. The essentials:
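Cell-based beta-lactamase reporter (p53 response elements, HCT-116 background). After a 5-hour preincubation, cells received compound for 16 hours at 37 C; substrate development ran 2 hours at room temperature.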

SMILES strings stand for the structures. Results filed as inconclusive are left out. Active and inactive are the calls of the source. Unless noted, calls come from the whole dose curve.

Chain of Thyroid hormone receptor beta (Homo sapiens) (P10828 whole entry, looked up): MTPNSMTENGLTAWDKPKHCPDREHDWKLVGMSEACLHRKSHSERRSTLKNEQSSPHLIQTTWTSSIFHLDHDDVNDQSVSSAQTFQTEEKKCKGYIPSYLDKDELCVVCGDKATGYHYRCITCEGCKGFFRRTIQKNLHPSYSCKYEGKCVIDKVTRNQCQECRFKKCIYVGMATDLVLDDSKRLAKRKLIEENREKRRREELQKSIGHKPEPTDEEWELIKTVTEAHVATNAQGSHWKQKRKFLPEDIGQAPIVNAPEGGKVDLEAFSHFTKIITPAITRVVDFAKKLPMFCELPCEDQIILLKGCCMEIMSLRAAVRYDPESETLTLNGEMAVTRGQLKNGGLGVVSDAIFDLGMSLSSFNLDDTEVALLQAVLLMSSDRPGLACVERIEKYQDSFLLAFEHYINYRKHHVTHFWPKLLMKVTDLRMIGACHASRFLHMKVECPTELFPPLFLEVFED
Chain of Peroxisome proliferator-activated receptor alpha (Homo sapiens) (Q07869 whole entry, looked up): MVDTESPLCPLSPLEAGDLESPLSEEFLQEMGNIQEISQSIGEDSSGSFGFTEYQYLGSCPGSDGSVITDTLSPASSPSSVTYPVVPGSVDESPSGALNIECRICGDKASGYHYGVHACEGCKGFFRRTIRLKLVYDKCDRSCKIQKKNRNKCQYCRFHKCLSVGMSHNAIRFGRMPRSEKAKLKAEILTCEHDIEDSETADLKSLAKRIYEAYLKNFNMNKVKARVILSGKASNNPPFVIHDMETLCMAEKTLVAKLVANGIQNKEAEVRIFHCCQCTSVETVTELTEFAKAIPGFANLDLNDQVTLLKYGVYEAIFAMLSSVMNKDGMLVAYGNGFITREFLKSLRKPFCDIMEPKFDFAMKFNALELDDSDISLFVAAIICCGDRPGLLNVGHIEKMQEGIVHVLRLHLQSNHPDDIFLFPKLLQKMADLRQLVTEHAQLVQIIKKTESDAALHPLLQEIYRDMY
Chain of Peroxisome proliferator-activated receptor gamma (Homo sapiens) (P37231 whole entry, looked up): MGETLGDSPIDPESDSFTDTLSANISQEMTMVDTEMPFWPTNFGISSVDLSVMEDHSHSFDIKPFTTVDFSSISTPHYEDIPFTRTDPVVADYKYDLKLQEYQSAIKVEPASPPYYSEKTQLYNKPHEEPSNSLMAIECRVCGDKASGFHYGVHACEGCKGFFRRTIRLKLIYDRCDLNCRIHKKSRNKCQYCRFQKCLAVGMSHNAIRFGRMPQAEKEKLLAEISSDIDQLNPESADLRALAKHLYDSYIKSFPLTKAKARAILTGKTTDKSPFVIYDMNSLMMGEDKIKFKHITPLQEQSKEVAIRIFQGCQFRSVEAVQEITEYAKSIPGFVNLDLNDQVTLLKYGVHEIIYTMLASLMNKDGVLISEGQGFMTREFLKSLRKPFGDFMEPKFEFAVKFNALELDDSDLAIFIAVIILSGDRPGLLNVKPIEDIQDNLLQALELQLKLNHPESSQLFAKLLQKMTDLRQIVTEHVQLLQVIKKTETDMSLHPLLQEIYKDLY
Chain of Retinoic acid receptor RXR-alpha (Homo sapiens) (P19793 whole entry, looked up): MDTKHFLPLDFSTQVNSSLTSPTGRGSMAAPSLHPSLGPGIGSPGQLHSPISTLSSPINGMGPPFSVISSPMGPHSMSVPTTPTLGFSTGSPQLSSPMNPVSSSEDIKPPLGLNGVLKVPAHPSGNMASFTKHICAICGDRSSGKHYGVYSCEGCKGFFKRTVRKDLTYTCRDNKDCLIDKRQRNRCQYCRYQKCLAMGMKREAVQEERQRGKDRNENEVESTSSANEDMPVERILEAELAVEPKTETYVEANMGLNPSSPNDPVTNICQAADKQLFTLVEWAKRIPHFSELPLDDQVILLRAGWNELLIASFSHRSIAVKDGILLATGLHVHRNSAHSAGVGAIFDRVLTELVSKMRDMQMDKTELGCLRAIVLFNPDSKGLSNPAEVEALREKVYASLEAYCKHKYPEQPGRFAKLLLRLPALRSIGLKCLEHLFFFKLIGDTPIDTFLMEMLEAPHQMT
Chain of Peroxisome proliferator-activated receptor delta (Homo sapiens) (Q03181 whole entry, looked up): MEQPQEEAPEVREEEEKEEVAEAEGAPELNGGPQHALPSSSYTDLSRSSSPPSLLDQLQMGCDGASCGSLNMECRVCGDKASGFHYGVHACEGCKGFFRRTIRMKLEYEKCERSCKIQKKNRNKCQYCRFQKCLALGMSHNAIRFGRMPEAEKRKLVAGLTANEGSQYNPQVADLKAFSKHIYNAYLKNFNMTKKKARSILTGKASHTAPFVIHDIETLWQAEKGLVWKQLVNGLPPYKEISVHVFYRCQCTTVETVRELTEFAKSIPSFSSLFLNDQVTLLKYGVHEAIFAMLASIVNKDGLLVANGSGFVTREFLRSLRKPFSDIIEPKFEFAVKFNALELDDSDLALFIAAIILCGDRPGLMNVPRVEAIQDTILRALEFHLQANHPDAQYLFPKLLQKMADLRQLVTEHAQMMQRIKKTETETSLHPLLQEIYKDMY
Chain of Nuclear receptor subfamily 1 group I member 2 (Rattus norvegicus) (Q9R1A7 whole entry, looked up): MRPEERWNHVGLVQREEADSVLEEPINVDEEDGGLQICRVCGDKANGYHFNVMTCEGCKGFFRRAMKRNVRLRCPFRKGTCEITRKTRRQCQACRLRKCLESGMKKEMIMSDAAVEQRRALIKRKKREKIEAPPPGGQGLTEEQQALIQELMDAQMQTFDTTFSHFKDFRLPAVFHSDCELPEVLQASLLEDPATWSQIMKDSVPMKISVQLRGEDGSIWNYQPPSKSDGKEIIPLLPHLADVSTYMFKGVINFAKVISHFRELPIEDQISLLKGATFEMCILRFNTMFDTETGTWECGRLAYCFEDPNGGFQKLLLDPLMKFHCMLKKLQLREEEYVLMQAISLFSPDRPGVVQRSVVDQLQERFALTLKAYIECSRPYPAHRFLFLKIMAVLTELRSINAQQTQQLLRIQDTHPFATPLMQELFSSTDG
Chain of Vitamin D3 receptor (Homo sapiens) (P11473 whole entry, looked up): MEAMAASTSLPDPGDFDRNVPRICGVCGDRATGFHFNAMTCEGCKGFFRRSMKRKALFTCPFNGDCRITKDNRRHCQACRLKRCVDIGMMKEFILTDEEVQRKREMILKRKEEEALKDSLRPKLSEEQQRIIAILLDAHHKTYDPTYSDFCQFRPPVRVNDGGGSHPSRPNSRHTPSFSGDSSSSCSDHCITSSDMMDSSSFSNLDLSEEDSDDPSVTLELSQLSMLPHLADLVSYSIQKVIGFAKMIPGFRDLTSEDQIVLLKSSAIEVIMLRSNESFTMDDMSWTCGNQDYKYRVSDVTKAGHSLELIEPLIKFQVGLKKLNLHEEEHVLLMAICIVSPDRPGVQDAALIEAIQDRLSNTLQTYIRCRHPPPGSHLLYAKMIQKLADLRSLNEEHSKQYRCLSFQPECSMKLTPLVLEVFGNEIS
Chain of Glucocorticoid receptor (Homo sapiens) (P04150 whole entry, looked up): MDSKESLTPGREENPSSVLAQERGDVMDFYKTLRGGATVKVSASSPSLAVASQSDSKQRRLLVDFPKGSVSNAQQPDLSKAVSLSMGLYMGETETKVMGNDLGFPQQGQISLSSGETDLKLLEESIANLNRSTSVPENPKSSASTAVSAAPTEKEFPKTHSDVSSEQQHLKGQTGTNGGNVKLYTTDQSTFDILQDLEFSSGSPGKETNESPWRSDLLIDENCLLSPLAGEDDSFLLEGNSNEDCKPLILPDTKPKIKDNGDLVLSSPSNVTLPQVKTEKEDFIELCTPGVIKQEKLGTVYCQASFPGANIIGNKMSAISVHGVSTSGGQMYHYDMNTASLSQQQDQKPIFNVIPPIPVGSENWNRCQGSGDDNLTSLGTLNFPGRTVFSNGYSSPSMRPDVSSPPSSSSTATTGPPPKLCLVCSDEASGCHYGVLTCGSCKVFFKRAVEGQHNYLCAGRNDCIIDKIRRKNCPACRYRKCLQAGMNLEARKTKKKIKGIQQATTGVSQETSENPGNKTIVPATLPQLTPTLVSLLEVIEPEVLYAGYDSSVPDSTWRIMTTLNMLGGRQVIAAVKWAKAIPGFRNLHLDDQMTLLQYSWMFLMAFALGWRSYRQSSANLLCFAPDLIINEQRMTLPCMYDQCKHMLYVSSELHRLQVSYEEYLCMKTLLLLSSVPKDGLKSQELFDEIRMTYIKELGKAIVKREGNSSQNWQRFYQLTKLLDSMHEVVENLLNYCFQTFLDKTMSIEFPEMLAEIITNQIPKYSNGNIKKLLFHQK

For `O=Cc1cccc(Oc2ccccc2)c1`, the outcome in [1] and in assay [5] was inactive. In addition, the max response in assay [2] was 10.7%; in [8], 1.81%; in [9], 1.63% (inactive); in assay [11], 4.39% (inactive); in assay [13], 2.38% (inactive); in assay [14] it was -4.08% (inactive). In [15], the max response is 0.0469% (inactive). The Potency entry in assay [3], in assay [4], in assay [6], in assay [7] and in assay [12] was “inactive” throughout. Further, the activation in [10] is -0.398% (inactive).
In the case of `CC1(C)Cc2cccc(O)c2O1`, the Potency entry in [16], in assay [3], in [4], in [6], in [7] and in assay [12] was “inactive” each time. The Potency entry in assay [18] was “inactive”. The outcome in assay [5] was inactive. The max response was -5.33% in assay [8]; -3.15% (inactive) in assay [9]; -0.718% (inactive) in assay [11]; 7.61% (inactive) in assay [13]; 4.44% (inactive) in assay [14]; 1.61% (inactive) in assay [15]. The activity change % (negative = inhibition) in assay [17] is -2.82% (inactive). Further, the activation in assay [10] is 0.293% (inactive).
As to `COP(=S)(OC)Oc1c(Cl)cc(C)cc1Cl`, the activation in assay [19] is 2.7% (inactive); in assay [20], 7.93% (inactive). Moreover, the outcome in assay [1] and in assay [5] was inactive. Further, the max response was -4.3% in assay [2]; -6.8% in assay [8]; -12.7% (inactive) in assay [9]; 5.67% (inactive) in assay [11]; -1.53% (inactive) in [13]; -18.5% (inactive) in assay [14]. Moreover, the max response in assay [15] was 1.76% (inactive). In addition, the Potency entry in assay [16], in assay [3], in assay [4], in [6], in [7] and in assay [12] was “inactive” in each case. Besides, the Potency entry in assay [18] was “inactive”. For the same compound, the activity change % (negative = inhibition) in [17] is 7.32% (inactive).
On to `CC(C)CCCCCCOC(=O)c1ccccc1C(=O)OCCCCCCC(C)C`, for which the activation in assay [19] was 9.1% (inactive); in assay [20], 0.433% (inactive); in assay [10], 1.61% (inactive). Further, the outcome in assay [1] and in assay [5] was inactive. Further, the max response was -6.95% in assay [2]; -8.76% in assay [8]; -4.29% (inactive) in assay [9]; -1.61% (inactive) in [11]; 0.428% (inactive) in assay [13]; -8.54% (inactive) in assay [14]. In addition, in assay [15], the max response is 5.38% (inactive). Besides, the Potency result in assay [4], in assay [6] and in assay [18] was “inactive” in each case. Moreover, the activity change % (negative = inhibition) in [17] is -2.48% (inactive).
Turning to `O=P(O)(O)CN(CP(=O)(O)O)CP(=O)(O)O`, the values for the activation in assay [19] and in [10] were 4.25% (inactive) and 0.682% (inactive), respectively. In addition, the compound was called inactive in assay [1] and in assay [5]. Moreover, the max response was 1.59% in [2]; -13.3% in assay [8]; -32% (inactive) in assay [9]; 4.68% (inactive) in assay [11]; -0.727% (inactive) in assay [13]; -1.66% (inactive) in assay [15]. Also, the Potency entry in assay [16], in [3], in assay [4], in assay [7], in [12] and in assay [18] was “inactive” throughout. Further, the activity change % (negative = inhibition) in assay [17] was -9.36% (inactive).
As for `CNC(=S)S`, the activation in assay [19] is -6.24% (inactive); in assay [10], 0.794% (inactive). For the same compound, the compound was classed as inactive in [1] and in assay [5]. The max response is -6.57% in assay [2]; -10.7% in assay [8]; -13.7% (inactive) in assay [9]; -2.07% (inactive) in [11]; -4.46% (inactive) in [13]; -18% (inactive) in assay [14]. Besides, the max response in assay [15] was 0.745% (inactive). In addition, the Potency entry in assay [16], in assay [3], in assay [4], in [6], in assay [12] and in assay [18] was “inactive” throughout.
